# Test results taken from ChEMBL document CHEMBL3988442, “University of Dundee, Small-Polar-MMV Screening Library” (2021).
# For some of these results: Measured potencies and affinities stand elsewhere.
# Columns and labels:
# Parameters in all cases: scale not given: direction of the effect not stated beside the values
# [1] = molecular target: Protein translocase subunit SecA (Escherichia coli (strain K12)) (UniProt P10408); experiment: Assay to Identify E. coli SecA ATPase Inhibitors; format: functional; details: 30 µM
# [2] = molecular target: T1, Ubiquitin-activating enzyme e1, putative (Leishmania donovani (strain BPK282A1)) (UniProt E9BSI1); experiment: Leishmania donovani Ubiquitin Activating Enzyme (LdE1); format: functional; details: 30 µM
# T1 sequence (whole entry): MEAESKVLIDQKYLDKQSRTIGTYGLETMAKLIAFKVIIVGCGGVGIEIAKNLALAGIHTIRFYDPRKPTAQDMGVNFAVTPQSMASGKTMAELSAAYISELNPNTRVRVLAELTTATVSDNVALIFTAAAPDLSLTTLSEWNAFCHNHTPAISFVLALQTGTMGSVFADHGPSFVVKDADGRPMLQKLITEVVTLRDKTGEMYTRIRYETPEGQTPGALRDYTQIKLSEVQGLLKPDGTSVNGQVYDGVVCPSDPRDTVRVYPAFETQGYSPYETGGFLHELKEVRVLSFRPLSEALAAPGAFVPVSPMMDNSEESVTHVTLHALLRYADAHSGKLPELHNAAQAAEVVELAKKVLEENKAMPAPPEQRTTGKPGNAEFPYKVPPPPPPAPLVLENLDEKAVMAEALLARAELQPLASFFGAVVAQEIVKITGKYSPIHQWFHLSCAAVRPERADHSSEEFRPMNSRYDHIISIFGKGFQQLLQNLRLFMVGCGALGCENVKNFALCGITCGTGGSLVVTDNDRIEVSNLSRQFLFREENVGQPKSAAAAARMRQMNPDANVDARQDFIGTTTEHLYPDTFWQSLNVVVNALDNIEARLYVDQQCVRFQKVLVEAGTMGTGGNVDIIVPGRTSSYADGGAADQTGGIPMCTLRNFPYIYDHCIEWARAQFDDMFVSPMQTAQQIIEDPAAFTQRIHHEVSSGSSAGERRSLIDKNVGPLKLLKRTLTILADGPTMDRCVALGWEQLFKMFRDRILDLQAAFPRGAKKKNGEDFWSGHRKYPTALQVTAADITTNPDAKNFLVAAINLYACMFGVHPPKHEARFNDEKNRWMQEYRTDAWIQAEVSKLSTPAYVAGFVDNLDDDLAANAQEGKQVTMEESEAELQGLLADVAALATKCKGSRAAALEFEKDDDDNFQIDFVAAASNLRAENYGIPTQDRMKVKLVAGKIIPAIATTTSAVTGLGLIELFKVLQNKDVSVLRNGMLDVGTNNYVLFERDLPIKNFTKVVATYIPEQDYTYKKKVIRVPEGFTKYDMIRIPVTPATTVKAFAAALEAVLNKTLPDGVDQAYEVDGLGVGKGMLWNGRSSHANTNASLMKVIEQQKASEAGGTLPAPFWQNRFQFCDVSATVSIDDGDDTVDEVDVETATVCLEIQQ
# [3] = molecular target: AMP-activated protein kinase, AMPK (Homo sapiens) (UniProt P54646+O43741+P54619+Q9UGJ0+Q9Y478+Q13131+Q9UGI9); experiment: AMP-dependent Kinase enzyme assay. An in vitro enzyme assay that detects ADP turnover that is directly proportional to AMPK activity. This uses naive AMPK that is activated during the assay with MK-8722; format: functional; details: 30 µM
# [4] = molecular target: Sialic acid-binding Ig-like lectin 9 (Homo sapiens) (UniProt Q9Y336); experiment: Hs-Siglec9 ALPHAscreen SOP 20170721; details: 10 µM
# Trypanosoma cruzi = experiment: Trypanosoma cruzi phosphomannomutase and mannose-1-phosphate guanylyltransferase assay; format: functional; details: 10 µM
# [5] = molecular target: T2, Arginase-2, mitochondrial (Homo sapiens) (UniProt P78540); experiment: in vitro enzyme assay to detect the production of urea directly proportional to the activity of Arginase II; format: functional; details: 33.3 µM; note: in the data most compounds retested in dose-response had high values
# T2 sequence (whole entry): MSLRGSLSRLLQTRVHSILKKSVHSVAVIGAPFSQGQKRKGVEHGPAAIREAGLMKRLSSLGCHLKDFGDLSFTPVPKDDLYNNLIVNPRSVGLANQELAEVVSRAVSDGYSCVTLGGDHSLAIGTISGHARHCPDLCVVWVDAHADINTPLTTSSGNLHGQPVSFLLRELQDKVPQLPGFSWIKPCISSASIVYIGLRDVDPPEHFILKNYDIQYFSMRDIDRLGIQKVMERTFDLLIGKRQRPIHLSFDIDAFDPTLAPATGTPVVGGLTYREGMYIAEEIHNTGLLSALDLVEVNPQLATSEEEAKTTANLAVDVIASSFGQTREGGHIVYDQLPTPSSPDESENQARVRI
# [6] = molecular target: T3, Proteasome subunit beta (Trypanosoma cruzi) (UniProt O96673); experiment: Trypanosoma cruzi proteasome chymotrypsin-like activity (TcProtChymo) assay.; note: in the data most compounds retested in dose-response had high values; format: functional; details: 9.37 µM
# T3 sequence (whole entry): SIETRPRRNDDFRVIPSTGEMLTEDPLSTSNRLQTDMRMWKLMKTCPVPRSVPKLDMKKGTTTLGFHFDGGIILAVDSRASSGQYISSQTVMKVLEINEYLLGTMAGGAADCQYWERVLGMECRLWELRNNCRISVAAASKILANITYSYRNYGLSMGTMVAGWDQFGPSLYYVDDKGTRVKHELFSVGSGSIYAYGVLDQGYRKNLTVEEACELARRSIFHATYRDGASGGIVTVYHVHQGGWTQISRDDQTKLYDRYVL
# Homo sapiens = species: Homo sapiens; experiment: To identify inhibition of the IFN signalling (Jak-Stat) pathway via expression of an eGFP reporter gene under the control of an IFN-stimulated response element (ISRE) containing MxA promoter.; format: functional; details: 30 µM
# [7] = molecular target: T4, Tyrosyl-tRNA synthetase, putative (Trypanosoma cruzi (strain CL Brener)) (UniProt Q4DSP6); experiment: Trypanosoma cruzi tyrosyl tRNA synthetase (TcYRS) _High Tyrosine SOP; format: functional; details: 30 µM; note: in the data most compounds retested in dose-response had high values
# T4 sequence (whole entry): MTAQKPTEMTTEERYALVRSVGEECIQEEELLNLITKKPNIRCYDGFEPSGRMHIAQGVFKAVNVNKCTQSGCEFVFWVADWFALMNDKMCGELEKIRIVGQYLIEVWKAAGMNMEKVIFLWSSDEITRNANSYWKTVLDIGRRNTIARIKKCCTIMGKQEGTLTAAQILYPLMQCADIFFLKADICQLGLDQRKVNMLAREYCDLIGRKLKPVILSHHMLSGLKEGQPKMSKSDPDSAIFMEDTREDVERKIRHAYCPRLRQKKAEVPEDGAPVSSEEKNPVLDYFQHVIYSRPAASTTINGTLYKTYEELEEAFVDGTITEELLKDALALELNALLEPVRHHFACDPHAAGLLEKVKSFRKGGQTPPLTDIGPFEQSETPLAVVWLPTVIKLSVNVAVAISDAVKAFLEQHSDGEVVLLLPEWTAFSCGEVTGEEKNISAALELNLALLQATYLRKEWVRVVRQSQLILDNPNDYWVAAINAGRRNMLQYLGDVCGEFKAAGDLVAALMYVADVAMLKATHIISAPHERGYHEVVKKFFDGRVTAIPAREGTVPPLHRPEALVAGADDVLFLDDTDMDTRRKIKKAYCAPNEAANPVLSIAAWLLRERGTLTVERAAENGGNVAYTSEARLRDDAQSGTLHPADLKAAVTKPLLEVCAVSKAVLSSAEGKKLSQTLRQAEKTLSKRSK
# [8] = molecular target: T4, Tyrosyl-tRNA synthetase, putative (Trypanosoma cruzi (strain CL Brener)); experiment: Trypanosoma cruzi tyrosyl tRNA synthetase (TcYRS) SOP; format: functional; details: 30 µM
# [9] = molecular target: Chromo domain-containing protein 1 (Saccharomyces cerevisiae (strain ATCC 204508 / S288c) (Baker's yeast)) (UniProt P32657); experiment: ScCHD-1 Enzyme Inhibition Assay; format: functional; details: 30 µM; note: in the data most compounds retested in dose-response had high values
# Sequence of Chromo domain-containing protein 1 (Saccharomyces cerevisiae (strain ATCC 204508 / S288c) (Baker's yeast)) (P32657 whole entry, the tested form may be a part): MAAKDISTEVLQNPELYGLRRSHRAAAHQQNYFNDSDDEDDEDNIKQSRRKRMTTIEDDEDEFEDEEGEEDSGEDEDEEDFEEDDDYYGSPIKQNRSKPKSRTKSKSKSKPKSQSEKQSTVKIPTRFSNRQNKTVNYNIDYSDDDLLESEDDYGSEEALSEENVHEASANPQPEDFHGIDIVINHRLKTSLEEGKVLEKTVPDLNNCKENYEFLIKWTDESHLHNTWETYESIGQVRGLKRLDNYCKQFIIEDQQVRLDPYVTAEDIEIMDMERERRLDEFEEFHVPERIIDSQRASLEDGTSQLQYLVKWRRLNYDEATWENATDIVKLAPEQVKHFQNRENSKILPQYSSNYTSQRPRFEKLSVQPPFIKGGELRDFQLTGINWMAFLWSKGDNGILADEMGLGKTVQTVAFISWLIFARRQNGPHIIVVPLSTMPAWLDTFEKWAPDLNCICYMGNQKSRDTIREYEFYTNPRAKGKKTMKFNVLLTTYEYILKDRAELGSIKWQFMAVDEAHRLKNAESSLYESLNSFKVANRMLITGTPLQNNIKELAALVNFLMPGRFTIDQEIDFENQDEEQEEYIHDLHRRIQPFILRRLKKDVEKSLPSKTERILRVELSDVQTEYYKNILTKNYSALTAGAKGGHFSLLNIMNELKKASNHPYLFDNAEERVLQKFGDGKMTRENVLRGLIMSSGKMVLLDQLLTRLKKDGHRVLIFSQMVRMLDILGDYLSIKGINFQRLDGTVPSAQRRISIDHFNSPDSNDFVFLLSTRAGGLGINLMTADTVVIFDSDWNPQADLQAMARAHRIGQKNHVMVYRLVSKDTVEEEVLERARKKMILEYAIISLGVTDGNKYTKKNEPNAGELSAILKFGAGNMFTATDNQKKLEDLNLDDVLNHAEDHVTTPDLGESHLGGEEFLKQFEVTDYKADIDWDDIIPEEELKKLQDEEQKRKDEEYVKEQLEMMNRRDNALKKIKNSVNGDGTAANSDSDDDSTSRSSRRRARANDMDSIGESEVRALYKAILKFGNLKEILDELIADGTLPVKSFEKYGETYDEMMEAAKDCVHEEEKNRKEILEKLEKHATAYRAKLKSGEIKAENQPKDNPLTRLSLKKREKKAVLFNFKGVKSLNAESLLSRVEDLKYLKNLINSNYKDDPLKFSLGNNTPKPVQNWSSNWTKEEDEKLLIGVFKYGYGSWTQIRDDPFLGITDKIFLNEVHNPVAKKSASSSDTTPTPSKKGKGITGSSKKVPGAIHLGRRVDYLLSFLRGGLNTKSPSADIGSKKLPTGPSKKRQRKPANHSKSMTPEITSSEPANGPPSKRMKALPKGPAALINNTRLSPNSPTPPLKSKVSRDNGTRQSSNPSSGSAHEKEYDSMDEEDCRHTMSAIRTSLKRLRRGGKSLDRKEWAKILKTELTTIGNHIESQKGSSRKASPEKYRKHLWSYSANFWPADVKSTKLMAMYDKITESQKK
# Sequence of Protein translocase subunit SecA (Escherichia coli (strain K12)) (P10408 whole entry): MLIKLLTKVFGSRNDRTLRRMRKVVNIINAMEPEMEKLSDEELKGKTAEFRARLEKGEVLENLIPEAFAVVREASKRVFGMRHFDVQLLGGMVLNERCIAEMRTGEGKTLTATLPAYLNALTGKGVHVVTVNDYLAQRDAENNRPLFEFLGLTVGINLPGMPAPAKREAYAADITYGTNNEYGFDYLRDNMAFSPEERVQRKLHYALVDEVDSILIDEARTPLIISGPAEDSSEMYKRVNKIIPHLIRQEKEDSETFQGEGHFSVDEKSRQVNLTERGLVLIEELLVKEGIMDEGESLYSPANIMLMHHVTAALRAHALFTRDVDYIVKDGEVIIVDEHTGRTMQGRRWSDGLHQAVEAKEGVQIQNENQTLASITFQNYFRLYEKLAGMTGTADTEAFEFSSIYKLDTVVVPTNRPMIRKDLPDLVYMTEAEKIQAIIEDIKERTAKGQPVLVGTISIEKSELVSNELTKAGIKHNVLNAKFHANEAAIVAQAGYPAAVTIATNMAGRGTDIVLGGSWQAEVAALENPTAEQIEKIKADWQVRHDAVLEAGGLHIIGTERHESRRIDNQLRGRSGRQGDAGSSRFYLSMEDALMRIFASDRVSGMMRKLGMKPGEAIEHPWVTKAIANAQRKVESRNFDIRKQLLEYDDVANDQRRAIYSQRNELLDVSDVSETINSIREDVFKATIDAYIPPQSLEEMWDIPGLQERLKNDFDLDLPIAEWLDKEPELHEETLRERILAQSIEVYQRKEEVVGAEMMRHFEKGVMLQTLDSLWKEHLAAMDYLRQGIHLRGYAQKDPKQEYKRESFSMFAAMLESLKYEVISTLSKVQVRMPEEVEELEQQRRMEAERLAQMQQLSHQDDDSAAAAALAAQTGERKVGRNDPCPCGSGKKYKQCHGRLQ
# Sequence of Sialic acid-binding Ig-like lectin 9 (Homo sapiens) (Q9Y336 whole entry): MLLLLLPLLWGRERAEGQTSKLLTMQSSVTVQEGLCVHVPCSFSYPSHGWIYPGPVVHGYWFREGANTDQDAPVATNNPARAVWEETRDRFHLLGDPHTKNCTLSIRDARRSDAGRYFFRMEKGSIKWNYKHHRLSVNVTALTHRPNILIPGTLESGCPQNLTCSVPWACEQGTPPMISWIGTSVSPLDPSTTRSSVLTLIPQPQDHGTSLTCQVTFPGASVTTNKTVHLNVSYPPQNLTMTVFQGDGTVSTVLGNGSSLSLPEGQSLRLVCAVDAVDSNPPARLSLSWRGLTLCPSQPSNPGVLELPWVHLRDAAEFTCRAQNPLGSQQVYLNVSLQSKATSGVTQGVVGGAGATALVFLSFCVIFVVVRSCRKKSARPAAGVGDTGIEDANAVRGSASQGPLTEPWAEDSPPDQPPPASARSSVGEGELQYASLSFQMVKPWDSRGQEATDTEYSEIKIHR
Structure (SMILES),Percent Effect [1] [%],Percent Effect [2] [%],Percent Effect [3] [%],Percent Effect [4] [%],Percent Effect (Trypanosoma cruzi) [%],Percent Effect [5] [%],Percent Effect [6] [%],Percent Effect (Homo sapiens) [%],Percent Effect [7] [%],Percent Effect [8] [%],Percent Effect [9] [%]
O=C(N[C@@H]1CN(c2ncccn2)[C@@H]2CCCO[C@@H]21)c1cnccn1,-3.44,2.67,2.76,2.22,0.772,-38.9,9.91,-16.7,6.25,20,-7.55
CCS(=O)(=O)Nc1ccn(Cc2cccc(Cl)c2)n1,-6.93,0,0.628,6.52,2.85,1.38,9.48,13.7,6.45,13.6,120
CCO[C@H]1CO[C@@]2(CCCN(Cc3nc(C)cs3)C2)C1,-0.479,16.4,-4.62,9.84,3.17,-2.4,7.79,-0.894,8.33,18.5,-4.88
O=C(NCCNc1ncccn1)c1ccc(-c2ccco2)[nH]c1=O,-5.27,27,-6.43,9.97,1.23,-11.6,15.9,6.48,8.37,23.5,-11.4
CC(C)(C)c1nc(CN2CCCC2CCc2ccccc2)no1 (stereo unspecified),-4.12,-2.6,4.97,-2.77,-6.18,-0.712,-5.91,27.2,0.971,-14.6,1.21
CNS(=O)(=O)c1cccc(CNc2ccc(C(F)(F)F)nn2)c1,-5.02,8.11,-4.31,-0.144,-3.87,30.9,-1.62,19.2,4.43,6.17,-1.87
O=C(Nc1nccs1)N(CCO)Cc1ccsc1,-1.95,13.2,-2.9,-1.76,5.08,-2.3,11.5,-0.668,8.33,29.3,-13.6
CCc1noc(C)c1C(=O)N1CCCC1Cn1nc(C)cc1C (stereo unspecified),-3.14,5.26,-1.52,-4.06,2.71,1.8,-3.47,-20.2,4.43,13.6,-6.42
CCc1nccn1C1CCCN(C(=O)c2cnc3ccccc3n2)C1 (stereo unspecified),-5.47,2.63,7.07,1.65,-1.07,-2.37,7.77,24.6,7.45,10.4,-2.28
CCN1CC2(CC1=O)CN(Cc1cnn(C)c1)CCN(C(C)=O)C2 (stereo unspecified),-7.25,8.11,4.66,-2.12,-2.34,-3.33,10.4,-2.64,5.94,8.54,2.03
CCc1ccccc1NC(=O)N1CCn2cnc(COC)c2C1,-3.57,8.11,-9.76,17.5,5.38,15.1,0.601,17.8,5.38,-1.24,-5.57
